Data from PubChem BioAssay.
Values without a mark were called inactive. Calls of active or inactive are those of the source.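 The calls were made as follows: active = inhibition above the hit cutoff set in the earlier primary screen (cut at about 27% in these data); inactive = the rest.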

Each molecule was assayed against Protein phosphatase methylesterase 1 (Homo sapiens) (UniProt Q9Y570) (assay: human PME-1 methylesterase inhibition confirmation – biochemical, fluorescence polarization, FP-Rh probe, triplicate (AID 2171;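 also: 0% = enzyme with DMSO and 100% = wells lacking PME-1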)). Conditions: recombinant PME-1, FP-Rh probe fluorescence polarization; at 5.9 µM; hits give high values.
Protein phosphatase methylesterase 1 (Homo sapiens), sequence (Q9Y570 whole entry, looked up): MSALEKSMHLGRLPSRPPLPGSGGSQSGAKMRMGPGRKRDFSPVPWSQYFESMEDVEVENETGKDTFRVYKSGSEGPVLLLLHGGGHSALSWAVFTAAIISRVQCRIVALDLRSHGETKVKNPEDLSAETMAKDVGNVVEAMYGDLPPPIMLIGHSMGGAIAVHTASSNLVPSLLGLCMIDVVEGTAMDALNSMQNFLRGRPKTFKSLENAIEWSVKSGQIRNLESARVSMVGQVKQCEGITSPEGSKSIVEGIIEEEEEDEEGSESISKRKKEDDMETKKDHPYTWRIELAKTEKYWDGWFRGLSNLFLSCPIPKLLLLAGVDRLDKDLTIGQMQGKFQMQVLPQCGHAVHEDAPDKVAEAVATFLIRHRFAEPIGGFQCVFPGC

| Compound | inhibition |
| --- | --- |
| O=C(COC(=O)c1ccccc1Br)Nc1cc(S(=O)(=O)N2CCOCC2)ccc1N1CCCC1 | 52.1% (active) |
| COc1cccc(C(=O)Oc2ccc(/C=N/Nc3ccc(C(=O)O)cc3)cc2OC)c1 | 36.3% (active) |
| O=c1ccc2ccc(Oc3ccc([N+](=O)[O-])cc3[N+](=O)[O-])cc2o1 | 25.6% |
| COC(=O)c1ccc(Cn2nnc3c(=O)[nH]c(C4CCN(S(=O)(=O)c5ccc(F)cc5)CC4)nc32)cc1 | 38% (active) |
| COc1cc(OC)c2cc(C(=O)N/N=C/c3ccccc3O)[nH]c2c1 | 19.1% |
| COc1ccc2[nH]c(O)c(N=NC(=O)c3ccc(NS(=O)(=O)c4cccs4)cc3)c2c1 | 19.4% |
| O=C(Nc1cccc(-c2csc(Nc3ccccc3)n2)c1)c1cc([N+](=O)[O-])cc(C(F)(F)F)c1 | 23% |
| C=CCCC(=O)Nc1nc(C)c(-c2csc(Nc3ccc(Cl)cc3)n2)s1 | 48.2% (active) |
| Oc1ccc(Nc2nc3ccccc3nc2Nc2ccc(O)cc2)cc1 | -0.74% |
| COc1ccc(NC(C(=O)Nc2cccc(C(C)=O)c2)c2ccccc2)cc1 (stereo not given) | 36% (active) |
| Cc1[nH]c2ccccc2c1CCNC(=O)c1ccc2c(c1[N+](=O)[O-])C(=O)c1ccccc1C2=O | 30.9% (active) |
| COc1ccc(Nc2nc(NN)nc(C)c2[N+](=O)[O-])cc1 | 17.7% |
| Nc1ccc(O)c2c1C(=O)c1ccccc1C2=O | 46.5% (active) |
| Cc1ccc(S(=O)(=O)/N=C2/C=C(Sc3ncn[nH]3)C(=O)c3ccccc32)c(C)c1 | 49.6% (active) |
| Cc1ccc(-c2nc(Nc3ccccc3)n[nH]2)cc1 | 48.5% (active) |
| COC(=O)N1C(=O)[C@](c2ccc(OC)cc2)(C(C)C)N1C(=O)OC | 48.2% (active) |
| COc1ccccc1C(=O)NC(=S)Nc1cccc2cc(O)ccc12 | 17% |
| O=C(c1ccc2c(c1)OCO2)N1CCCC(c2ccccc2)C1 (stereo not given) | 22% |
| CC(C)NC(=S)N=Nc1c(O)[nH]c2ccc(C(C)C)cc12 | 34.8% (active) |
| Cc1ccc(Cn2nnc3c(=O)[nH]c(C4CCN(S(=O)(=O)/C=C/c5ccccc5)CC4)nc32)cc1 | 23.8% |

| Compound | inhibition |
| --- | --- |
| CC(C)(C)c1cc(C(=O)N/N=C/c2ccc(-c3ccccc3[N+](=O)[O-])o2)n[nH]1 | 1.81% |
| CCNc1ccccc1CP(=O)(c1ccccc1)c1ccccc1O (stereo not given) | 8.88% |
| Brc1ccc(N=NNc2ccccc2)cc1 | 31.4% (active) |
| O=C(CSc1c(F)c(F)cc(F)c1F)Nc1ccc(C2SCCS2)cc1 | 5.01% |
| N#C/C(=C\c1ccc(O)c(O)c1)C(=O)Nc1cccc2ncccc12 | -29.9% |
| COc1ccccc1NS(=O)(=O)c1cccc(-n2c(O)c(C=Nc3ccccc3C(=O)O)c3ccccc3c2=O)c1 | 85.7% (active) |
| O=c1[nH]c(N/N=C\c2ccc3c(c2)OCO3)nc2ccccc12 | 24.6% |
| C=CCN=c1scc(-c2ccco2)n1/N=C/c1ccc(O)c(O)c1O | -17.6% |
| Cc1cc(N(C)C)ccc1N=Nc1ccc2ncccc2c1 | 42.3% (active) |
| COc1cc(C(=O)Nc2c(C(=O)O)[nH]c3ccc(Br)cc23)cc(OC)c1OC | 23.4% |
| O=C(N/N=C\c1ccc(COc2ccc([N+](=O)[O-])cc2)o1)c1cccc(Cl)c1 | 9.99% |
| CCOC(=O)Cc1csc(NC(=O)c2sc3nc4ccc(C)cc4cc3c2N)n1 | 21% |
| COc1cc(OC)cc(-c2nnc(Nc3nc4c(F)cccc4s3)o2)c1 | 56.2% (active) |
| Cn1c2ccccc2c2cc(/C=N/NC(=O)c3cc(O)ccc3O)ccc21 | 40.5% (active) |
| CC(C)=NNc1nc2sc3c(c2c(=O)[nH]1)CC(C)(C)OC3 | 14.6% |
| O=C(CNc1ccc(F)cc1)N/N=C/c1c(O)ccc2ccccc12 | 16.3% |
| Oc1c(Br)cc(C=Nc2ccc3nc(-c4ccccc4)[nH]c3c2)c(O)c1Br | 5.82% |
| CC1=Nc2ccccc2/C1=C/c1sc(=N)n(-c2nccs2)c1O | 40.4% (active) |
| N#Cc1ccccc1Cn1c(=O)n(-c2ccc(CC(=O)NCc3ccco3)cc2)c(=O)c2sccc21 | 38.4% (active) |
| COc1cccc(-c2nc(NC3CCCC3)c3ccccc3n2)c1O | 13.3% |
